KDM4E inh = inhibitors of human JMJD2E histone demethylase | Potency, µM (titrated, usually from 57.1 µM), without a hit: at the highest dose activity change, negative = inhibition, hits mostly inhibitors | JMJD2E catalytic domain, FDH-coupled NADH fluorescence (FDH is formaldehyde dehydrogenase) | B2RXH2 | 230,000 tested, 1.6% active; active = well fitted inhibition curve with a large enough effect, not every such curve was filed as active; inconclusive = small, poorly fitted or top-dose-only effect, or another doubt; inactive = no such curve, though single readings can be large or run the other way;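 also: potency is read from the fitted curve at half-maximal effect; 0% = wells with enzyme and -100% = buffer wells without enzyme; nearly all actives have a fitted effect of over 50% in size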
Target sequence (B2RXH2 1-337 limits assumed): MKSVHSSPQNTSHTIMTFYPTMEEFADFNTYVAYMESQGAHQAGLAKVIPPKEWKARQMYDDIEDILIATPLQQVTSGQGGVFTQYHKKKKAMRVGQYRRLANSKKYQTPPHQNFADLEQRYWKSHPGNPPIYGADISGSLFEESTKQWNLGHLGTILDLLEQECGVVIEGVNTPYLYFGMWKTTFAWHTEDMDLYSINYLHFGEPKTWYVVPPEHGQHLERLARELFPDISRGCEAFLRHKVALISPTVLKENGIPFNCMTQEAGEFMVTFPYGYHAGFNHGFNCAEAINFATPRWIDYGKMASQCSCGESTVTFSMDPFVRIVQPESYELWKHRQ
Six1-Eya2 blk = blocks human Six1 binding to Eya2 | AlphaScreen GST-Six1/His-Eya2 binding, biochemical; stronger effect = lower value | activity change, % (test concentration not listed) | 360,000 tested, 0.56% active; in the data active = activity change below about -65%; inconclusive = mostly about -30% to -63%
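Homogeneous AlphaScreen proximity assay pairing GST-Six1 with His-tagged Eya2 (added as 5X mix: 250 nM and 500 nM) in 50 mM Tris pH 8.0, 300 mM NaCl, 1 mM TCEP. Glutathione donor and nickel acceptor beads; 1 h, 37 °C, dark.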
CtBP-E1A blk = blocks the CtBP interaction with E1A | activity change, % (test concentration not listed) | 340,000 tested, 0.49% active | AlphaScreen GST-E1A/His-CtBP binding, 1536-well; stronger effect = lower value | AID 651724; in the data active = activity change below about -65%; inconclusive = mostly about -30% to -63%
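Homogeneous bead-based format: GST-tagged E1A captured on glutathione donor beads, His-tagged CtBP on nickel acceptor beads; compounds precede bead addition by 2 h at 37 °C.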
Eya2 phos inh = Eya2 (human) phosphatase inhibition; O00167; recombinant Eya2, OMFP fluorescence dephosphorylation (OMFP is methylfluorescein phosphate); Potency, µM (series often up to 76.9 µM), inactives show at the highest dose activity, negative = inhibition, actives largely listed as inhibitors; 330,000 tested, 0.006% active; AID 488837; also: potency is read from the fitted curve at half-maximal effect
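Eya2 (0.2 uM) preincubated 10 min at ambient with compound, then OMFP substrate added at 50 uM; 10 min reaction in 50 mM HEPES pH 7.5, 50 mM NaCl, 5 uM MgCl2, 0.05% BSA, 1 mM DTT. Fluorescence read at Ex 485/Em 525 nm.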
GALK inh = galactokinase (human) inhibition | Purified GALK, Kinase-Glo residual ATP luminescence | Potency, µM (titrated, usually from 57.5 µM), for the others: top-dose activity change, negative = inhibition, usual class: inhibitors | 270,000 tested, 0.007% active | AID 1868; also: potency is read from the fitted curve at half-maximal effect
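ATP-depletion format; final 35 uM ATP, 100 uM D-galactose, 5 nM enzyme; pH 8.0 HEPES/Mg2+ buffer; 60 min RT; luminescence read 10 min after detection reagent.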
Apoferritin bind = binds horse apoferritin like a general anesthetic. 350,000 tested, 0.074% active. AID 485281. apoferritin/1-aminoanthracene competitive binding, fluorescence. Potency, µM (top dose mostly 77.5 µM), inactives show at the highest dose activity change, negative = displacement, actives largely listed as inhibitors. P02791; also: potency is read from the fitted curve at half-maximal effect; nearly all actives have a fitted effect of over 20% in size
Target sequence (P02791 2-175 limits assumed): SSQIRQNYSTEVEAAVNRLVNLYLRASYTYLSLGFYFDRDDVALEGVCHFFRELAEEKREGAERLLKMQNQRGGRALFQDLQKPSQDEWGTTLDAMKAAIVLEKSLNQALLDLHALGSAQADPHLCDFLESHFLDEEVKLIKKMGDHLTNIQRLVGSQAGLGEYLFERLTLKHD
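Steps: apoferritin (10 uM) was premixed with half-saturated 1-AMA in PBS, compounds were pin-transferred, plates stood 10 min at room temperature, fluorescence was read at 380/535 nm, and curves were fitted with a Hill equation.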
The depositor's hits bear a star; ? = inconclusive; nt = not tested or not shown; ! = a repeat was not active; [ ] = remark or other dose. This excerpt belongs to a sample that is enriched for hits. Unless noted, calls follow the shape of the dose curve; as a rule, active = well fitted curve in the direction sought with a large enough effect; inconclusive = small, poorly fitted or top-dose-only effect, or another doubt; inactive = no such curve, though single readings can be large; an effect the other way counts as inactive or inconclusive. Unless noted, % is scaled to controls: 0 for no effect and ±100 for the full control effect.

SMILES	KDM4E inh	Six1-Eya2 blk	CtBP-E1A blk	Eya2 phos inh	GALK inh	Apoferritin bind
CC(=O)n1cc([C@@H]2C=C(C(=O)NCc3ccccc3)O[C@H](OCCCCO)C2)c2ccccc21	15.8µM*	-4.1	-0.8	0.3%	0.0%	-21.4%
CCOC(=O)c1cc2c(=Cc3ccc(N(C)C)cc3)c3ccccc3n2[n+]1C	nt	-69.2*	0.0	nt	nt	nt
O=C1c2cccc3cccc(c23)C(=O)N1OS(=O)(=O)c1ccccc1	?	-70.9*	-13.5	9.5%	1.5%	-13.5%
CC(=O)c1cccc(NC(=O)CSc2nnc3ccc(-c4ccc(C)cc4)nn23)c1	nt	nt	nt	nt	nt	-10.7%
Cn1c(SCC(=O)N/N=C/c2cc([N+](=O)[O-])ccc2O)nnc1-c1ccccc1	10µM*	?	?	-17.5%	nt	-10.0%
Cc1cc(O)c(Sc2ncn[nH]2)cc1NS(=O)(=O)c1ccc(Cl)cc1	nt	-0.1	11.6	-5.1%	nt	nt
O=c1[nH]c(N/N=C/c2ccc(O)cc2)nc2ccccc12	?	?	-68.4*	-12.4%	0.4%	53.0%
Cc1ccc(C(=O)Nc2ccc(N3CCCC3)cc2)c(C)c1	25.1µM*	-15.6	-9.3	7.3%	1.4%	3.0%
CSc1nnc(C)c(/C=C/Nc2ccc(Cl)cc2)n1	-8.4%	-70.5*	?	15.9%	-4.5%	-23.3%
Cc1cc([N+](=O)[O-])nn1Cc1ccc(C(=O)N/N=C/c2ccc(F)cc2)cc1	1.7%	-0.2	-5.7	0.7%	-0.3%	-15.4%
O=C1C=CC(=O)C2=C1C1c3ccccc3C2c2ccccc21	14.1µM*	nt	nt	nt	nt	-15.9%
O=c1cc(-c2ccc(O)cc2)oc2c(O)c(O)c(O)c(O)c12	12.6µM*	-26.7	-23.7	10.7%	nt	-5.7%
O=[N+]([O-])c1cccc(N/N=C/c2cc([N+](=O)[O-])ccc2O)c1	1.7%	-16.5	-9.7	-0.3%	2.3%	-20.3%
C=CCOC(=O)N[C@@H](c1cccs1)C(C(C)=O)C(C)=O	-0.2%	nt	nt	nt	nt	nt
N#Cc1ccc(NC(=O)COC(=O)CNC(=O)C2CCCCC2)cc1	6.7%	4.3	6.6	13.9%	2.3%	8.91µM*
Cc1ccccc1-c1nc(SCC(=O)NCC2CCCO2)c2c(=O)n(C)c(=O)n(C)c2n1 (stereo not given)	nt	nt	nt	nt	nt	-8.4%
Cc1cccc(-n2c(SCC(=O)Nc3ccccc3Cl)nc3n[nH]c(C)c3c2=N)c1	nt	nt	nt	nt	nt	-22.8%
COc1c(-c2ccc(O)c(O)c2)oc2cc(O)cc(O)c2c1=O	14.1µM*	-25.1	-21.8	6.4%	-6.1%	-6.7%
CC1=NN(c2ccccc2)C(=O)C1N=Nc1cccc(O)c1 (stereo not given)	nt	-29.6	?	-4.6%	-1.6%	?
CC(C)(C)c1ccc(/C=N/NC(=S)Nc2cccnc2)cc1	-10.0%	nt	nt	-10.8%	-4.1%	?
Cc1nc2ncccn2c1-c1csc(Nc2ccc(O)cc2)n1	?	-87.2*	-90.0*	6.1%	-1.5%	-14.7%
CC(=O)n1cc([C@@H]2C=C(C(=O)N3CCN(Cc4ccccc4)CC3)O[C@H](OCc3ccc(CO)cc3)C2)c2ccccc21	20µM*	-14.2	-14.8	-10.2%	6.8%	-12.0%
CN(C)c1ccc(C=c2c3cc(O)ccc3n3c2cc(-c2ccccc2)[n+]3C)cc1	nt	-73.8*	11.7	nt	nt	nt
CCc1ccc(CNC(=O)C2CCN(C(=O)c3ccc(-n4ccc5ccccc54)s3)CC2)cc1	nt	nt	nt	nt	nt	106.3%
COC1=C2C[C@@H](C)C[C@H](OC)[C@H](O)[C@@H](C)/C=C(\C)[C@H](OC(N)=O)[C@@H](OC)/C=C\C=C(/C)C(=O)NC(=CC1=O)C2=O	nt	nt	nt	nt	nt	-0.2%
SMILES	KDM4E inh	Six1-Eya2 blk	CtBP-E1A blk	Eya2 phos inh	GALK inh	Apoferritin bind
CN(C1=C(N2CCCCC2)C(=O)c2ccccc2C1=O)c1ccccc1	6.6%	-83.3*	-1.5	?	-0.6%	?
N#Cc1ccc(NC(=O)COC(=O)C2CCC2)cc1	nt	10.8	-7.1	nt	nt	nt
Cc1ccc(Nc2c3c(nc4nncn24)CCC3)cc1C	nt	nt	nt	nt	nt	-3.9%
Cc1cc2nc3ccc(=[N+](C)C)cc-3sc2cc1N	14.1µM*	?	71.9	10.4%	13.2%	-12.7%
Cc1cccc(NC(=S)N/N=C/c2cccc(O)c2)c1C	7.4%	-1.6	-2.4	3.8%	-2.6%	-3.9%
CC(C)(C)c1ccc(NC(=O)COc2ccc(-n3ccnc3)cc2)cc1	-11.0%	-20.9	-12.1	-21.5%	-0.4%	28.2µM*
COc1cc(NC(=O)c2cc3ccccc3cc2O)c(OC)cc1Cl	?	-0.4	nt	-7.1%	-2.0%	52.1%
Cc1ccc2c(c1)C1C=CCC1C(C(=O)O)N2 (stereo not given)	?	nt	nt	-5.7%	nt	-13.6%
O=C(c1cccn1-c1nnc(N2CCCC2)s1)N1CCN(c2ccccc2)CC1	nt	nt	nt	nt	nt	5.5%
Nc1nc2ccccc2nc1N	3.16µM*	0.4	0.7	2.4%	1.6%	15.4%
CN1C(=O)/C(=C2/C=Cc3ccccc3N2CCCS(=O)(=O)O)SC1=S	-4.1%	-20.0	-15.3	?	1.9%	?
CC(NC(=O)Cn1nc(C(=O)O)c2ccccc2c1=O)c1ccccc1 (stereo not given)	-7.5%	5.7	-9.1	4.4%	0.0%	5.0%
N[C@H](CSSC[C@@H](N)C(=O)O)C(=O)O	nt	nt	nt	nt	nt	-4.2%
Cc1nn(-c2ccccc2)c(C)c1/C=C/C(=O)OCC(=O)Nc1ccc(C(N)=O)cc1	nt	8.8	nt	-6.5%	nt	nt
OCc1ccc(O)c2ncccc12	15.8µM*	-88.0*	-91.6*	-11.6%	1.8%	-14.3%
NC(=O)NC(=O)CC1S/C(=N/N=C2/NC(=O)CS2)NC1=O (stereo not given)	82.9%	-78.4*	?	-2.1%	-1.2%	-3.9%
O=[N+]([O-])c1ccccc1-c1ccc(C(=S)N2CCCC2)o1	25.1µM*	-13.1	0.0	-2.4%	5.9%	56.2µM*
O=c1c(O[C@@H]2O[C@H](CO)[C@H](O)[C@H](O)[C@H]2O)c(-c2ccc(O)c(O)c2)oc2cc(O)cc(O)c12	1.78µM*	nt	nt	1.0%	-9.0%	-22.9%
Cc1ccccc1N=Cc1cccc(O)c1O	11.2µM*	?	1.0	-0.4%	nt	-7.6%
Cc1nc(-c2coc3c(O)c(O)ccc3c2=O)cs1	7.08µM*	nt	nt	nt	nt	nt
Cc1ccc(Sc2c(C)nn(C(=O)COc3ccccc3Br)c2C)cc1	nt	nt	nt	nt	nt	6.31µM*
O=C(/C=C/c1ccc([N+](=O)[O-])cc1)OCC(=O)N1CCCCCC1	nt	-9.6	-72.2*	-4.7%	nt	nt
Nc1nc2ccc([N+](=O)[O-])c(N)c2s1	-5.6%	?	-71.7*	-5.3%	-2.4%	?
CC(Sc1nnc(Nc2ccccc2)s1)C(=O)Nc1nc(-c2ccccc2)cs1 (stereo not given)	-2.0%	-13.4	-7.2	-5.7%	0.5%	-2.0%
O=C(CCc1ccccc1)Nc1cc(Cl)ccc1O	-8.9%	-9.4	-9.8	-31.5%	-3.5%	5.62µM*
Cc1cccc(CNc2ncnc3ccc(-c4cccc(C#N)c4)cc23)c1	?	nt	nt	nt	nt	-21.1%
CC(=O)N=Cc1c(C)c(C#N)c(=O)n(C)c1O	?	-1.1	nt	-8.3%	-2.2%	-3.8%

Screening results as filed in PubChem BioAssay.
